Laboratory results: PubChem BioAssay AID624304 (Sanford-Burnham Center for Chemical Genomics, 2012)
Screen size: about 360,000 compounds; about 1,800 (0.5%) were called active. This is one part of a sample in which actives are shown more often than they occur. Values without a mark were called inactive.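 Rule for the calls: active = interference check ratio from 0.5 to 1.5 plus GFP to RFP signal ratio inhibition reaching or exceeding a fixed threshold (cut at about 30% in these data, passing the limit was not always enough); inactive = the rest.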

Assay: gst-4 reporter inhibition in live C. elegans – whole organism, uHTS, GFP/RFP fluorescence ratio, strain VP596, SKN-1 inhibitor project, primary screen (AID 624304)
Details: C. elegans VP596 Pgst-4::GFP/RFP ratio, acrylamide-induced, 24 h; at 21.8 µM; stronger effect = higher value

| SMILES | inhibition |
| --- | --- |
| Cc1ccc(-c2nc(-c3ccncc3)no2)c(C)c1 | 37% (active) |
| COC(=O)[C@]1(Cc2ccccc2)N[C@H](CN(C)S(=O)(=O)c2ccc(OC(F)(F)F)cc2)[C@@H]2C(=O)N(C)C(=O)[C@@H]21 | 3.7% |
| CCOC(=O)c1c(C(C#N)C#N)cc(C)nc1C | -3.86% |
| COc1cccc(CNC(=O)COc2cc(O)c3c(c2)OC(C)(C)CC3=O)c1 | 8.05% |
| N=c1c2c(-c3ccccc3)c(-c3ccccc3)n(Cc3ccccc3)c2ncn1CCCO | 36.6% (active) |
| C=C(C)c1cccc(C(C)(C)NC(=O)NC2CCCC2)c1 | -1.51% |
| CCOC(=O)[C@]12CCCC=C1N(CCC1=CCCCC1)C(=O)[C@H](CC(=O)N1CCOCC1)C2 | 6.43% |
| O=C(O)c1cccc(S(=O)(=O)N2CC=C(c3ccccc3)CC2)c1 | -4.6% |
| COc1ccc(CCC(=O)OCC(=O)Nc2ccc(C)c(S(=O)(=O)N(C)C)c2)cc1 | -9.73% |
| Cc1ccoc1C(=O)Nc1cccc(Oc2ccccc2)c1 | -23.9% |
| C=C(C)c1cccc(C(C)(C)NC(=O)N2CCN(c3ncccn3)CC2)c1 | 36.7% (active) |
| CCOC(=O)N1CCN(C(=O)c2ccc(CN(c3ccc(C)c(C)c3)S(C)(=O)=O)cc2)CC1 | 6.59% |
| Cn1c(=NC(=O)C2CC2)sc2cc(F)cc(F)c21 | 38% (active) |
| CN1CCN(C(CNS(=O)(=O)c2cccs2)c2cccnc2)CC1 (stereo not given) | -8.82% |
| CCS(=O)(=O)c1ccc(-c2cccc(NC(=O)c3ccc(Br)o3)c2)nn1 | 19.3% |
| COCCNC(=O)CCCN1C(=O)c2ccccc2Sc2ncccc21 | 4.78% |
| C=C(C)c1cccc(C(C)(C)NC(=O)NCCN(CC)CC)c1 | -10.6% |
| O=C(NC(c1ccc(-c2ccccc2)cc1)c1cnccn1)C1CCN(CCOc2ccc(Cl)cc2Cl)CC1 (stereo not given) | 39.3% (active) |
| Cc1nc2ccccn2c1C(=O)NN=C1CCN(C)CC1 | 8.18% |
| CN(Cc1ccccc1F)c1cc2c(c3c1ccn3C)C1CCC2O1 (stereo not given) | 6.79% |
| CC1CN(S(=O)(=O)c2ccc(C(=O)NN3CCN(C)CC3)cc2)CC(C)O1 (stereo not given) | -5.41% |
| Nc1cc(C(F)(F)F)ccc1N1CCOCC1 | 2.47% |
| CC(C)c1ccc(NC(=O)COC(=O)c2ccc(CN3CCCC3=O)cc2)cc1 | -1.54% |
| O=C(Nc1ccc(-c2nnc(-c3ccccc3)o2)cc1)c1ccc(Br)o1 | 34.6% (active) |
| Cc1ccnc(SCCn2c(Br)nc3c2c(=O)[nH]c(=O)n3C)n1 | -9.02% |
